In PubChem BioAssay AID652025 (National Center for Advancing Translational Sciences (NCATS), 2013):
About 240 (0.067%) of roughly 360,000 compounds were called active. The sample holds actives, similar compounds and a random draw of the others, so the mix is not that of the screen. No stated cut-off is given here; in the data, active means activation above about 50%; inconclusive means mostly about 30% to 49%; inactive means weaker than that.

Assay: qHTS of IL-2 Activators; further: 0% is about no effect
Settings: IL-2 activation reporter assay, cell-based qHTS; hits give high values; in transgenic mouse T cells; stimulated with anti-CD3/CD4/CD28 beads
Excerpt: The adaptive immune response against any infectious agent begins with the activation of an antigen specific T cell. This relatively rare and inert ("naive") T cell undergoes a massive proliferative expansion and differentiation process to generate sufficient number of potent pathogen-specific effector T cells. The effector T cells fight the infection by making cytokines and helping other cells to become fully armed as well. If any naive T cell has antigen receptors (TCRs) that can be activated by self peptides, then a variety of regulatory mechanisms kick in to prevent this cell from performing to its full potential. These processes collectively constitute the phenomenon of immunological tolerance and their failure leads to autoimmunity. One arm of tolerance involves generation of biochemical negative feedback downstream of the TCR (tuning). This is especially relevant to self antigens present in the body over long periods of time (chronic), which form the bulk of our proteome. The negative feedback serves to tune the TCR signaling, such that the ambient antigenic stimulation is nullified intracellularly. Unfortunately, this critical machinery serves as a target for chronic viral, bacterial and parasitic infections (as well as tumors), which can evade a robust immune response, simply by allowing T cells to tune down their signaling to pathogen or malignancy derived antigens. As such, disrupting the tuning in such cases would allow the tolerant T cell to function again and deliver a robust effector response.
If a therapeutic can restore responsiveness to the tuned down T cell, even for a short time, they could combat the pathogen without any additional immunization. To that end, we have developed a sensitive HTS T cell based assay based on IL-2. This assay will be screened against the Molecular Libraries Small Molecule Repository (MLSMR) to find small molecules that could elicit this response.
NIH Chemical Genomics Center [NCGC]
NIH Molecular Libraries Probe Centers Network [MLPCN]
Assay Submitter (PI): Ron Schwartz, NIAID
4 microL (750 cells/well) of unstimulated transgenic mouse T cells (columns 1-3,5-48) are dispensed into Aurora LoBase, black clear-bottom 1536-well assay plates; column 4 receives an identical concentration of transgenic memory T cells as a non-tolerant control. Compounds are then transferred via Kalypsys pin tool equipped with 1536-pin array (10 nL slotted pins, V&P Scientific, San Diego, CA). Following addition of compound and a 60 minute incubation, 1 microL of bead stimulation solution ((0.04 micron Fluospheres (Life technologies, CA) coated with 10ug/ml each anti-CD3 and anti-CD4 (clones 2C11 and GK1.5, BD Biosciences, CA) and mixed with 1ug/ml anti-CD28 (clone PV-1, BD biosciences, CA)). columns 2-48) is added to stimulate the IL-2 response pathway; media is instead added to column 1 as an unstimulated control, while PMA/ionomycin (Sigma Aldrich, MO) is added to column 3 as a control for IL-2 tolerance bypass. The plates are then incubated at 37 degrees C for 18 hours. EGFP and DsRed signal are then detected using an Acumen eX3 Explorer fluorescent plate cytometer. All cells are dispensed in cell media containing EHAA (Quality Biologicals, MD), RPMI (Quality Biologicals, MD), Glutamine (Life Technologies, CA), Penicillin/Streptomycin (Quality Biologicals, MD), 2-ME (Sigma Aldrich, MO) and 10% FBS (Gemini Bioproducts, CA) .

activation, inactive:
[O-][n+]1c2c(nn1-c1ccc(Cl)c(Cl)c1)-c1nonc1CC2 0.19%, CC(=O)Nc1ccc(NC(=O)CS(=O)(=O)c2cn(CC(=O)N3CCCCC3)c3ccccc23)cc1 2.22%, O=C1/C(=C\c2cccnc2)CN(Cc2ccccc2)C/C1=C\c1cccnc1 -0.836%, Cc1cc2cc3c(N)[nH]nc3nc2cc1C -0.975%, Cc1ccccc1-n1nnc2c(=O)oc3ccccc3c21 -0.569%, CCC(=O)c1ccc(OCC(O)Cn2nc(C)c(C(C)=O)c2C)cc1 (configuration not stated) -0.63%, COc1ccc(N2CCN(CCNC(=O)CCN3C(=O)COc4ccccc43)CC2)cc1 -1.26%, CCCn1c(C(Cc2ccccc2)NC(=O)COC)nc2ccccc21 (configuration not stated) 0.549%, NC(N)=NCCCc1cn(CC(=O)N2CCNCC2)nn1 -0.704%, CC(C)CN1C(=O)CN(S(C)(=O)=O)CC1(C)C(=O)NCc1ccccc1 (configuration not stated) -0.324%, CCCS(=O)(=O)N1CCN=C1SCc1cccc(F)c1 1.16%, O=C(NCc1cccnc1)c1cc(C2CCCCN2C(=O)CCc2ccccc2)on1 (configuration not stated) -0.0033%, C/C(=N\NC(=O)c1ccc(CSc2nc(C)cc(C)n2)cc1)C1CCCCC1 -0.149%, CCN(CC)S(=O)(=O)c1ccc(N2CCN(C)CC2)c(NC(=O)Nc2ccccc2F)c1 -1.22%, CC1CC(NC(=S)N(C)C)CC(C)(C)C1 (configuration not stated) -1.93%, CC(=O)Nc1ccc(C(=O)Nc2cc(S(=O)(=O)N3CCOCC3)ccc2N2CCOCC2)cc1 -2.32%, Cc1cc(C)n(CCNC(=O)CC2C(=O)NCCN2Cc2ccc(C)o2)n1 (configuration not stated) -0.111%, Cc1ccc(NC(=O)c2nc[nH]c2C(=O)N2CCCCC2)c(C(=O)c2ccccc2)c1 -0.352%, OCC1(CO)CC2(C1)CC(CO)(CO)C2 0.276%, O=C(O)CN(Cc1ccco1)S(=O)(=O)c1ccccc1 0.214%, CC(C)C[C@@H](N)c1nnc(SCC(=O)c2ccc(Cl)cc2)o1 0.422%, CN(CCO)Cc1csc2ccc(Br)cc12 -0.737%, CCOc1cc(S(=O)(=O)NC2CC(C)(C)NC(C)(C)C2)ccc1F 0.923%, CN(CCCC(=O)Nc1nccs1)S(=O)(=O)c1ccc(Cl)cc1 -1.49%, CCOC(=O)[C@]12CCCC=C1N(Cc1cccc3ccccc13)C(=O)[C@H](CC(=O)NCC13CC4CC(CC(C4)C1)C3)C2 -1.16%, COc1ccc(-c2ccc3[nH]c4c(c3c2)CCN2C[C@H]3[C@H](C)ON(C)[C@H]3C[C@@H]42)cc1 -3.69%, O=c1[nH]c(CSc2ccccc2)nc2c1oc1ccccc12 0.844%
